Compound activity: PubChem, several laboratories
KLK7 zymogen act: proKLK7 (human) activation, primary screen; activation, % at 7 µM; purified proKLK7, EDANS-DABCYL substrate fluorescence; 100% is mature enzyme control, 0% vehicle; 370,000 compounds, 0.9% hits; P49862; AID 652039;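 active = activation above the mean of all tested compounds plus 3 SD, computed per campaign excluding outliers beyond control limits, cut at about 13% in these data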
sPLA2-III inh: Blocks human group III sPLA2 activity; Q9NZ20; QFRET BODIPY PC-A2 liposome hydrolysis, fluorescence; inhibition, % at 12.2 µM; 370,000 compounds, 0.56% hits; AID 743126;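 active = inhibition above mean plus 3 SD of compounds lying within the high and low control bounds, cut at about 19% in these data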;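 also: 0% = median of test compound wells and 100% = no enzyme DMSO wells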
Target sequence (Q9NZ20 whole entry, looked up): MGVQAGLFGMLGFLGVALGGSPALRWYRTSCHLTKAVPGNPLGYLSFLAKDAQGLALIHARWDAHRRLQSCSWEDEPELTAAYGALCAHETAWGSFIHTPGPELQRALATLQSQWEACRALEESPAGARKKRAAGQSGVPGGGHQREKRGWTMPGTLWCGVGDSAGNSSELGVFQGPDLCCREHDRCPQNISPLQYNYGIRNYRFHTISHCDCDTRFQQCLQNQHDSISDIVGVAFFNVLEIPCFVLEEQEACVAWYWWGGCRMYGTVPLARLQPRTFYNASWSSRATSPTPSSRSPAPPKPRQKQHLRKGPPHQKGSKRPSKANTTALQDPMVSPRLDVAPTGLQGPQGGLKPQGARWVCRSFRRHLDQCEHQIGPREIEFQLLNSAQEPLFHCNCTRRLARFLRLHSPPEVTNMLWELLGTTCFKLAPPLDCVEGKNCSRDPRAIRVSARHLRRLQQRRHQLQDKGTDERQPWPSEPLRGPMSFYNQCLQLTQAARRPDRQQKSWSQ
CendR NRP1 mod: modulators of CendR peptide binding to human neuropilin-1; AID 602438; inhibition, % at 25 µM; O14786; 360,000 compounds, 0.85% hits; FAM-RPARPAR peptide binding to NRP-1, fluorescence polarization;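 active = inhibition or corrected inhibition above about 18%, plus a signal ratio from 0.5 to 1.5, limit read from the data, passing the limit was not always enough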
ADAM17 inh: ADAM17 inhibition, QFRET primary screen; P78536; recombinant ADAM17, EDANS/DABCYL FRET peptide cleavage; inhibition, % at 6.95 µM; 370,000 compounds, 0.83% hits; AID 720648;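 active = inhibition above the mean of compounds lying between control limits plus 3 SD, set per campaign, cut at about 8.5% in these data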;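 also: 0% = DMSO-only wells as the low control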
ADAM10 inh: inhibits human ADAM10; 370,000 compounds, 0.62% hits; inhibition, % at 7 µM; AID 720582; recombinant ADAM10, EDANS/DABCYL FRET peptide cleavage, 3 h;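 active = inhibition above a per-campaign cutoff equal to the mean of compounds falling between control-based bounds plus 3 SD, cut at about 20% in these data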;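 also: 0% = DMSO wells while the 100% control is not disclosed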
KLK7 act conf: proKLK7 activation, confirmation. AID 686949. purified proKLK7, EDANS-DABCYL substrate fluorescence; scaled: vehicle 0, mature enzyme 100. shares compounds with KLK7 zymogen act. activation, % at 7 µM. 3,200 compounds, 68% hits;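 active = activation, as change over the incubation, above the mean of all tested compounds plus 3 SD, cut at about 13% in these data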
EDANS interfere: fluorescence interference counter-screen for KLK7 activators. shares compounds with KLK7 zymogen act. EDANS-DABCYL substrate fluorescence interference, no enzyme, 4 h; solvent 0%, active enzyme control 100%. activation, % at 7 µM. 3,200 compounds, 80% hits. AID 686952;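 active = activation above the all-compound mean plus 3 SD, ignoring values outside control-based bounds, cut at about 4.8% in these data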;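 also: value is the 4 h activation minus the activation read at time zero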
K7 EDANS ctr: EDANS fluorescence interference in dose response, no enzyme; AID 720493; EDANS-DABCYL peptide fluorescence interference; shares compounds with KLK7 zymogen act; EC50, µM; 250 compounds, 20% hits;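 active = compounds that raise the fluorescence signal in this interference counterscreen, with EC50 at or below 10 µM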;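 also: intact quenched peptide substrate alone read at 355 nm excitation and 520 nm emission; signal is fluorescence gain from T0 to T4 after four hours at room temperature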
* = called active by the depositor; i = inactive; . = no result shown. Most compounds without a hit are left out; they make up all but 3.4% or so of the library.

SMILES	KLK7 zymogen act	sPLA2-III inh	CendR NRP1 mod	ADAM17 inh	ADAM10 inh	KLK7 act conf	EDANS interfere	others
O=c1ccc2cc(O[C@@H]3O[C@H](CO)[C@@H](O)[C@H](O)[C@H]3O)c(O)cc2o1	53*	7	-1	i	i	67*	71*
COc1cc(C)cc2oc(=O)c(CC(=O)N3C[C@H]4C[C@@H](C3)c3cccc(=O)n3C4)c(C)c12	22*	6	1	-250	i	15*	17*
Cc1ccc2nc(-c3ccc(CN4CCC(n5nnc6ccccc65)CC4)cc3)c(-c3ccccc3)nc2c1	-14	-5	.	-54	-219	.	.
Cc1ccc(C(=O)NCCN2CCC3(CC2)C(=O)NCN3c2ccccc2)cc1	0	1	.	3	0	.	.
COC(=O)C1=C(c2ccc(F)cc2OCc2ccccc2)C[C@@H]2CC[C@H]1N2C(=O)NC(C)C	1	-8	21	3	13	.	.
CN(C)[C@@H]1C(=O)C(C(N)=O)=C(O)[C@@]2(O)C(=O)C3=C(O)c4c(O)ccc(Cl)c4[C@@](C)(O)[C@H]3C[C@@H]12	13*	-11	-12	-31	-122	37*	35*
CC1=NCCc2c1[nH]c1cc(O)ccc21	80*	-417	142	i	i	68*	71*
CC(=O)N1CCC2(CC1)CC(=O)c1cc(OCC(=O)N3CCC4(CC3)OCCO4)ccc1O2	36*	3	3	-354	i	70*	65*
Cn1c(O)c(/C=C2\C=Nc3ccccc32)c(=O)n(C)c1=O	0	1	-157	-3	1	.	.
COC(=O)C1=C(c2ccc(-c3ccccc3)c(F)c2)C[C@@H]2CC[C@H]1N2C(=O)NCCNC(C)=O	1	-2	-8	2	7	.	.
O=C(NN=Cc1ccc(N(CCCl)CCCl)cc1)c1cc(=O)[nH]c(=O)[nH]1	0	6	-6	6	5	.	.
COC(=O)C1=C(c2cccc(C#N)c2)C[C@@H]2CC[C@H]1N2C(=O)N1CCC(O)CC1	0	3	25*	-1	2	.	.
COCCOC(=O)c1c(N)n(Cc2ccccc2)c2nc3ccccc3nc12	32*	-12	-7	i	i	-52	-152
Brc1csc(N2CCNCC2)n1	.	12	.	-7	-8	.	.
Cc1cc(OCC(=O)N2CCC(C(=O)O)CC2)c2c3c(c(=O)oc2c1)CCC3	19*	6	-2	-316	i	13*	16*
COC(=O)C(O)(c1ccc(NC(=S)NC(=O)c2ccc(Cl)cc2Cl)cc1)C(F)(F)F (stereo unspecified)	0	-10	1	7	16	.	.
CN1C[C@H](CO)C=C2c3cccc4[nH]cc(c34)C[C@H]21	39*	-16	46*	-209	i	30*	25*	K7 EDANS ctr=>70
O=C(Cc1cc(=O)oc2cc(O)ccc12)NN=Cc1ccc(N(CCCl)CCCl)cc1	119*	-30	-18	i	i	44*	31*	K7 EDANS ctr=i
CC[C@H](C(N)=O)N1CCCC1=O	-1	-1	.	0	2	.	.
S=P(c1ccccc1)(c1ccccc1)c1cnc2ccccn12	.	3	.	2	7	.	.
CC(C)OC(=O)c1c(N)n(CC2CCCO2)c2nc3ccccc3nc12 (stereo unspecified)	48*	-6	-12	i	i	73*	72*
CCOCCCn1c(N)c(C(=O)Nc2sc3c(c2C(=O)OC)CCCC3)c2nc3ccccc3nc21	28*	-26	-120	-456	i	1	1
O=c1[nH]c(=S)n(Cc2ccc(F)cc2)c(O)c1/C=N/N1CCCCC1	14*	11	-13	1	-4	2	1
CCOc1ccc(-c2cc(C)[n+](CCO)c(-c3ccc(OCC)cc3)c2)cc1	94*	-3	14	-425	i	70*	69*
CCOC(=O)C1C2c3ccccc3O[C@@]1(C)N=C1SCC(=O)N12 (stereo partly specified)	0	-8	0	-2	4	.	.
SMILES	KLK7 zymogen act	sPLA2-III inh	CendR NRP1 mod	ADAM17 inh	ADAM10 inh	KLK7 act conf	EDANS interfere	others
COc1ccc2c3c([nH]c2c1)[C@H](C=C(C)C)N1C(=O)[C@@H]2CCCN2C(=O)[C@@H]1C3	11	-22	.	-5	-28	.	.
C[C@]12CC[C@H](O)CC1=CC(=O)C1C2CC[C@]2(C)C(=O)[C@H](O)CC12 (stereo partly specified)	0	10	19*	-3	-6	.	.
C[C@]12CCC3C(CC[C@H]4C[C@@H](O)CC[C@]34C)C1C[C@@H](O)[C@]2(C)O (stereo partly specified)	0	-2	28*	1	-7	.	.
CN1CC[C@@H]2CN[C@H](c3ccccc3Br)C[C@@H]21	0	-2	.	-4	-9	.	.
CC(C)(C)C(=O)O[C@H]1CC[C@@]2(C)C(=CC(=O)C3C2CC[C@]2(C)C(=O)[C@H](O)CC32)C1 (stereo partly specified)	0	5	-7	5	-7	.	.
CC[C@H](C)[C@@H]1OC(=O)[C@H](C(C)C)N(C)C(=O)[C@H](C(C)C)NC(=O)[C@@H](C)[C@@H](CCCC#CBr)OC(=O)[C@H](C(C)C)N(C)C(=O)C2CCCN2C1=O (stereo partly specified)	.	0	.	-7	0	.	.
N#Cc1ccc2nc(-c3ccc(CN4CCC(n5c(=O)[nH]c6cc(Cl)ccc65)CC4)cc3)c(-c3ccccc3)nc2c1	-3	-1	.	3	0	.	.
O=C(O)C1=CC2c3ccccc3C1c1ccccc12	0	8	-7	-1	-7	.	.
O=C(CNC(=O)OCc1ccccc1)NCC(=O)Nc1ccc(Br)cc1C(=O)c1ccccc1	0	13	6	-3	-9	.	.
Cc1cc(=O)oc2cc3c(cc12)CCCN3	60*	9	8	i	i	66*	63*
Cc1cccc2nc(-c3ccccc3)c(-c3ccc(CN4CCC(n5c(=O)[nH]c6cc(Cl)ccc65)CC4)cc3)nc12	-7	10	.	-16	-81	.	.
C#CC1(O)CCC2C3CCC4=CC(=O)CCC4=C3C=CC21C (stereo unspecified)	14*	5	0	-79	-330	9	11*
CCC12CCN(CC3(O)CC3)C(Cc3ccc(O)cc31)C2(C)C (stereo unspecified)	0	-4	.	2	-5	.	.
